Sampled rows, rich in hits. Any-hit rate of the full collection: about 2.2%.
Shn3 3UTR inh = Schnurri-3 reporter inhibition in Clone20 osteoblasts. inhibition, % at 12.5 µM. AID 588674. Clone20 osteoblast Shn3 3'UTR firefly luciferase, 24 h. actives 0.52% (n = 360,000);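 active = mean inhibition of at least 75% with every replicate also reaching 75%; inconclusive = mean inhibition at least 75% but some replicate below; inactive = mean inhibition below 75%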
EWS-Fli inh = inhibitors of EWS/Fli oncoprotein transcriptional activity. A673 NR0B1-luciferase reporter, viability-normalised. actives 0.67% (n = 350,000). inhibition, % at 12.6 µM;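 active = mean inhibition of at least 50% after viability correction, with every replicate also passing that limit; inconclusive = mean reaches 50% but only one of two replicates passes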;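 also: firefly luciferase signal divided by Alamar Blue viability fluorescence both relative to DMSO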
MITF TRPM1 inh = reduces MITF-dependent TRPM1 promoter luciferase signal. SK-MEL-5 TRPM1 promoter luciferase, 24 h. inhibition, % at 12.5 µM. actives 0.83% (n = 330,000);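 active = mean inhibition across replicates of 60% or more, whatever share of single replicates reaches that level; inconclusive = some that reach 60%, reason not given; inactive = mean inhibition across replicates below 60%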
PAX8 inh HTS = PAX8 transcriptional activity inhibition; inhibition, % at 12.6 µM; AID 652154; actives 1.2% (n = 360,000); RMG-I TPO-luciferase reporter, SteadyGlo, 24 h;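 active = mean replicate inhibition at least 60% with every replicate also reaching 60%; inconclusive = only one of the two criteria is met; inactive = mean below 60% and not all replicates reaching 60%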;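 also: luciferase light reporting Pax8 driven TPO promoter activity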
EBV LMP1 NFkB = inhibitors of Epstein-Barr LMP1-induced NF-kappaB reporter; LMP1-induced NF-kappaB luciferase reporter cells, luminescence; inhibition, % at 12.5 µM; actives 0.69% (n = 350,000); AID 504558; in the data active = inhibition above about 41%; inconclusive = no clear call, values can overlap the other calls
LGR2 inh = Drosophila LGR2 receptor signaling inhibition. HEK293 LGR2, CRE-luciferase, bursicon-stimulated, 4 h. inhibition, % at 9.99 µM. actives 0.35% (n = 380,000);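 active = drop in luminescence signal, shown as inhibition above about 50% in the replicate tests, limit read from the data, passing the limit was not always enough; inconclusive = probably only some replicates passing the limit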;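 also: agonist challenge used bursicon conditioned medium at about half maximal strength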
Numbers stand for hits; – = inactive; ? = inconclusive; · = no result shown.

SMILES	Shn3 3UTR inh	EWS-Fli inh	MITF TRPM1 inh	PAX8 inh HTS	EBV LMP1 NFkB	LGR2 inh
O=C(O)c1cccc(NC(=O)c2ccc(Cl)c(S(=O)(=O)N3CCCCCC3)c2)c1	–	–	–	–	57	–
C[C@@H]1CCCCO[C@H](CN(C)CC2CC2)[C@H](C)CN([C@@H](C)CO)C(=O)c2cc(NS(=O)(=O)c3ccc(Cl)cc3)ccc2O1	·	–	·	–	·	–
CN1/C(=C\C=O)C(C)(C)c2ccccc21	–	–	–	–	–	–
COCC(=O)N1CC2(C1)[C@@H](c1ccc(C3=CCCC3)cc1)[C@H](CO)N2C(=O)COC	·	–	·	·	·	–
O=C(c1cc2ccccc2o1)N1CCN(S(=O)(=O)/C=C/c2ccccc2)CC1	–	–	–	–	–	–
COCC(=O)N(C)C[C@H]1Oc2ncc(C#Cc3ccccc3)cc2C(=O)N([C@H](C)CO)C[C@H]1C	·	–	·	·	·	–
CN(C)CC(=O)N1CCCCN2[C@H](CO)[C@H](c3ccc(/C=C/c4ccccc4)cc3)[C@H]2C1	·	–	·	78	·	–
CC(C)[C@H]1COCc2cn(nn2)CC[C@H](Cc2ccccc2)C(=O)N1	·	–	·	–	·	–
CCC(=O)Nc1cc(C(=O)O)ccc1S(=O)(=O)c1ccc(C)cc1	–	–	–	64.4	–	–
CCOC(=O)CSc1nnc(CCCCCN2C(=O)c3cccc4cccc(c34)C2=O)o1	–	–	–	–	–	–
O=C(O)/C=C/C(=O)NCc1ccccc1	–	–	–	81.7	–	–
O=C(C1CC1)N1CC2(C1)[C@@H](c1ccccc1)[C@@H](CO)N2CC1CCCC1	·	–	·	·	·	–
O=C(CCS(=O)(=O)c1ccccc1)Nc1nc2c(s1)COc1ccccc1-2	–	–	–	70	–	–
C[C@@H]1CN([C@H](C)CO)C(=O)c2cccc(NC(=O)C3CCCCC3)c2O[C@H]1CN(C)Cc1ccc(C(=O)Nc2ccccc2N)cc1	·	–	·	–	·	–
C=CCn1c(O)c(N=NC(=S)Nc2ccccc2C)c2cc(S(=O)(=O)N3CCOCC3)ccc21	–	–	–	–	43	–
C[C@@H]1CCCCO[C@H](CN(C)S(=O)(=O)c2cccs2)[C@@H](C)CN([C@@H](C)CO)C(=O)c2cc(NS(=O)(=O)c3ccc(Cl)cc3)ccc2O1	·	–	·	68	·	–
COc1ccc(-c2csc3ncnc(Sc4nnnn4C)c23)cc1	–	–	–	101	87	?
Oc1ccccc1/C=N/Nc1nccnc1Cl	?	·	–	–	58	·
Cc1nc(SCC(=O)Nc2nc3ccccc3s2)c(C#N)c(C)c1C	?	87	96	108	84	93
O=C(C[C@H]1CC[C@@H](NC(=O)c2ccccc2)[C@@H](CO)O1)NCCc1ccncc1	·	–	·	·	·	–
CCCN(C)C[C@@H]1Oc2cc(C#Cc3ccc(F)cc3)ccc2S(=O)(=O)N([C@@H](C)CO)C[C@@H]1C	·	–	·	·	·	–
CO[C@@H]1CN(C)C(=O)c2ccc(NC(=O)Nc3ccc4c(c3)OCO4)cc2OC[C@H](C)NC[C@H]1C	·	–	·	–	·	–
CN1CCN(c2ccc(NC(=O)c3cc4ccccc4o3)cc2)CC1	–	–	–	–	–	–
CC(=O)Nc1c(Br)cc2c(c1Br)C(=O)c1ccccc1-2	–	–	–	–	–	–
O=C(c1ccc(F)cc1)N1CCC(C(=O)N2CCN(c3ncccn3)CC2)CC1	–	–	–	–	–	–
COc1ccc(S(=O)(=O)N(C)C[C@@H]2Oc3ccc(NS(=O)(=O)c4ccccc4)cc3CC(=O)N([C@@H](C)CO)C[C@H]2C)cc1	·	–	·	–	·	–
C[C@@H]1CCCCO[C@H](CN(C)C(=O)CCC(F)(F)F)[C@H](C)CN([C@H](C)CO)C(=O)c2cc(NS(=O)(=O)c3cn(C)cn3)ccc2O1	·	–	·	–	·	–
COc1ccc(-c2cnc3c(NC=O)cc(-c4cccc(NS(C)(=O)=O)c4)cn23)cc1OC	–	–	·	111.6	·	–
Cc1nc(SCC(=O)Nc2nccs2)c(C#N)c(C)c1C	–	72	–	–	?	–
